Source: PubChem BioAssay (NCATS)
Values without a mark were called inactive. Activity calls are given as the source filed them. Unless noted, the call rests on the fitted dose curve; in most records, active means well fitted curve in the direction sought with a large enough effect (not every such curve was filed as active); inconclusive means small, poorly fitted or top-dose-only effect, or effect the other way, or another doubt; inactive means no such curve, though single readings can be large or run the other way.

Biological target: Pyruvate kinase PKM (Homo sapiens) (UniProt P14618)
Test: qHTS Assay for Activators of Human Muscle Pyruvate Kinase (AID 954);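 further: 0% = uninhibited enzyme and -100% = no enzyme or full thiadiazolimine inhibition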
Conditions: purified human muscle pyruvate kinase, luciferase-coupled luminescence, 1 h; series mostly up to 57.5 µM; activity change, negative = inhibition: at the top concentration
How it was run: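 Screening used highly purified human pyruvate kinase M2 under submaximal activity, with PEP at its Km and ADP below Km. After an hour at room temperature, ATP was read by luciferase luminescence.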

Sequence of Pyruvate kinase PKM (Homo sapiens) (P14618 whole entry, looked up): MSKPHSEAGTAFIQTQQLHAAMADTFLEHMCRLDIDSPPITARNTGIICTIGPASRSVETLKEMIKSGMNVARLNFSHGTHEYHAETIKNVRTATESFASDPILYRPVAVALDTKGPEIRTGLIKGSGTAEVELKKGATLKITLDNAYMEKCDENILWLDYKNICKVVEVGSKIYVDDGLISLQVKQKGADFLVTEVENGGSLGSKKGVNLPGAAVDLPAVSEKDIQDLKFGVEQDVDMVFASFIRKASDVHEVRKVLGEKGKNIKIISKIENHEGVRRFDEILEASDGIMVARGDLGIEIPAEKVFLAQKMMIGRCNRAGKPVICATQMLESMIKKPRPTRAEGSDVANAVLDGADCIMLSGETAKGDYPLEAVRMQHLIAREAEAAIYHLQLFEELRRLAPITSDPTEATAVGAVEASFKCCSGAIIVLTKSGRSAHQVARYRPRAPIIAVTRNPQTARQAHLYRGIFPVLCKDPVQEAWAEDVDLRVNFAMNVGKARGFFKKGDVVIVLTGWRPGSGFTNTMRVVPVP

SMILES	activity change, negative = inhibition	outcome
NCCCP(=O)(O)O	16.5%	–
O=[N+]([O-])c1ccc2nc(N3CCNCC3)ccc2c1	-15.9%	–
CCCN1CCc2cc(O)cc3c2[C@H]1Cc1ccc(O)c(O)c1-3	22.4%	–
CCCn1c(C)c(C(=O)c2ccc3ccccc3c2)c2ccccc21	1.75%	–
C[N+]1(C)CCN(c2ccccc2)CC1	-10.7%	–
CP(=O)(O)C1=CCNCC1	-15.5%	–
CCCN(CCC)C1Cc2cc(OC)c(OC)cc2C1	-5.11%	–
CC(=O)NBr	-1.59%	–
O=[N+]([O-])c1cc(O)c(O)c([N+](=O)[O-])c1	9.14%	–
COc1ccc2[nH]c3c(c2c1)CCNC3	-8.72%	–
CCCN(CCC)CCc1c[nH]c2ccc(C(N)=O)cc12	-3.79%	–
CCN(CCCl)Cc1ccccc1Br	-28.5%	–
CNC(=O)OCC[N+](C)(C)C	-4.98%	–
C[C@@H]1[C@@H]2Cc3ccc(O)cc3[C@@]1(C)CCN2CC1CC1	-12%	–
CCS(=O)(=O)Nc1cccc(C(=C2CCCCC2)c2cnc[nH]2)c1	-3.24%	–
NC(=O)CI	-22.5%	–
CC(C)NP(=O)(NC(C)C)OP(=O)(NC(C)C)NC(C)C	-19.7%	–
C[C@@H]1O[C@H](C[N+](C)(C)C)CS1	-11.6%	–
Clc1cc(I)cc(Cl)c1NC1=NCCN1	-5.51%	–
O=P(O)(O)C(Cl)(Cl)P(=O)(O)O	11.8%	–
CN1CCc2cccc(Cl)c2CC1	-11.9%	–
CCCN(CCC)[C@@H]1CCc2cccc(O)c2C1	–	inactive
Nc1ccc(CCN2CCN(c3cccc(C(F)(F)F)c3)CC2)cc1	-6.06%	–
O=S1(=O)N(CCN2CC=C(c3c[nH]c4cc(F)ccc34)CC2)c2cccc3c2N1CCC3	-18.7%	–
N#CC(C#N)=Cc1cc(O)c(O)c(O)c1	-27%	–
C[C@H](N)CN1CCc2ccc(Br)cc21	-8.72%	–
c1ccc2cc(CC3=NCCN3)ccc2c1	7.26%	–
NCCc1c[nH]c2ccc(C(N)=O)cc12	-30.2%	–
NC(N)=NOCC[C@H](N)C(=O)O	0.653%	–

Biological target: Alpha-galactosidase (Coffea arabica) (UniProt Q42656)
Test: Counterscreen for Glucocerebrosidase Inhibitors: qHTS Assay for Coffee Bean alpha-Galactosidase at pH 4.5 (AID 957; active means well fitted curve in the direction sought with a large enough effect;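 further: plate controls were enzyme alone for no effect and no enzyme for full effect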)
Conditions: purified coffee bean alpha-galactosidase, fluorogenic substrate; series mostly up to 76.9 µM; activity change, negative = inhibition: at the top concentration
How it was run: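 Fluorogenic qHTS at pH 4.5 (citrate buffer with Tween-20): 2 nM enzyme, 80 uM 4-MU-alpha-galactoside substrate, compound titrated 0.7 nM to 77 uM, 20 min room temperature. Glycine/NaOH stop; 4-MU read Ex 365/Em 440; Hill-equation AC50 against no-enzyme and enzyme controls.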

Sequence of Alpha-galactosidase (Coffea arabica) (Q42656 whole entry, looked up): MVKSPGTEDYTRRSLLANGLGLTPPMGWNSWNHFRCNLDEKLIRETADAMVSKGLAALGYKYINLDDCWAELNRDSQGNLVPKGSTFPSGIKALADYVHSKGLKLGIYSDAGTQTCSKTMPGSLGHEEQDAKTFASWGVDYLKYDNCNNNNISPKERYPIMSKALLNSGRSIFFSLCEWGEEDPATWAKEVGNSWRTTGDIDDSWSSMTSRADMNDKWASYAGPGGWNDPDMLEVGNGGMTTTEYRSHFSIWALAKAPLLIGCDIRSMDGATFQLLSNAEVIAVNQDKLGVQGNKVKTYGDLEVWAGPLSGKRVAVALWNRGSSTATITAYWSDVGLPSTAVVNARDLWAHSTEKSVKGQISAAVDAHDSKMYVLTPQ

SMILES	activity change, negative = inhibition	outcome
NCCCP(=O)(O)O	-0.44%	–
O=[N+]([O-])c1ccc2nc(N3CCNCC3)ccc2c1	-2.67%	–
CCCN1CCc2cc(O)cc3c2[C@H]1Cc1ccc(O)c(O)c1-3	-0.806%	–
CCCn1c(C)c(C(=O)c2ccc3ccccc3c2)c2ccccc21	-11.2%	–
C[N+]1(C)CCN(c2ccccc2)CC1	-0.059%	–
CP(=O)(O)C1=CCNCC1	1.48%	–
CCCN(CCC)C1Cc2cc(OC)c(OC)cc2C1	1.22%	–
CC(=O)NBr	-0.542%	–
O=[N+]([O-])c1cc(O)c(O)c([N+](=O)[O-])c1	-4.66%	–
COc1ccc2[nH]c3c(c2c1)CCNC3	-7.17%	–
CCCN(CCC)CCc1c[nH]c2ccc(C(N)=O)cc12	1.63%	–
CCN(CCCl)Cc1ccccc1Br	0.175%	–
CNC(=O)OCC[N+](C)(C)C	-2.5%	–
C[C@@H]1[C@@H]2Cc3ccc(O)cc3[C@@]1(C)CCN2CC1CC1	-1.06%	–
CCS(=O)(=O)Nc1cccc(C(=C2CCCCC2)c2cnc[nH]2)c1	1.54%	–
CC(C)NP(=O)(NC(C)C)OP(=O)(NC(C)C)NC(C)C	0.197%	–
C[C@@H]1O[C@H](C[N+](C)(C)C)CS1	-2.08%	–
Clc1cc(I)cc(Cl)c1NC1=NCCN1	0.0261%	–
O=P(O)(O)C(Cl)(Cl)P(=O)(O)O	-0.277%	–
CN1CCc2cccc(Cl)c2CC1	-1.59%	–
CCCN(CCC)[C@@H]1CCc2cccc(O)c2C1	–	inactive
Nc1ccc(CCN2CCN(c3cccc(C(F)(F)F)c3)CC2)cc1	-3.24%	–
O=S1(=O)N(CCN2CC=C(c3c[nH]c4cc(F)ccc34)CC2)c2cccc3c2N1CCC3	-10.1%	–
N#CC(C#N)=Cc1cc(O)c(O)c(O)c1	-3.44%	–
C[C@H](N)CN1CCc2ccc(Br)cc21	-0.0303%	–
c1ccc2cc(CC3=NCCN3)ccc2c1	1.72%	–
NCCc1c[nH]c2ccc(C(N)=O)cc12	0.682%	–
NC(N)=NOCC[C@H](N)C(=O)O	0.471%	–
